Experimental data taken from PubChem BioAssay (NCATS).
Inconclusive results are not listed. Activity calls are given as the source filed them. Unless noted, calls follow the shape of the dose curve; as a rule, active = well fitted curve in the direction sought with a large enough effect; inconclusive = small, poorly fitted or top-dose-only effect, or another doubt; inactive = no such curve, though single readings can be large; an effect the other way counts as inactive or inconclusive.

Assays:
[1] = target: Lysosomal acid glucosylceramidase (Homo sapiens) (UniProt P04062); assay: Glucocerebrosidase-p2 (AID 348; in the data active = potency below about 10 µM; also: potency is read from the fitted curve at half-maximal effect); conditions: purified GBA, blue fluorogenic substrate, 40 min
In short: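 Normal human glucocerebrosidase (0.2 nM) with blue fluorogenic substrate (80 uM final) in citrate/phosphate pH 5.9 with 10mM sodium taurocholate, 0.01% tween-20; 40 min RT, NaOH/glycine stop; fluorescence Ex 365/Em 440; AC50 from a titration from 0.6 nM upwards.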

[2] = AP1 Signaling Pathway (AID 357; active = well fitted curve in either direction with a large enough effect, not every such curve was filed as active;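 also: ME-180 reporter cells stimulated with EGF at its EC50 level; % is scaled to controls: 0 for no effect and ±100 for the full control effect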); conditions: ME-180 AP-1-bla reporter, EGF-induced, beta-lactamase ratio, 5 h; at 7.69 µM (top of the series) unless noted
In short: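 First, ME-180 AP-1-bla cells were cultured overnight at 37 °C in low-serum Opti-MEM. Next, titrated compounds with EC50 EGF were incubated 5 hours. Finally, CCF4 was added for 2.5 hours and the 460/530 nm ratio recorded.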

[3] = target: Cytochrome P450 1A2 (Homo sapiens) (UniProt P05177); assay: p450-cyp1a2 (AID 410; calls by dose curve; also: potency is read from the fitted curve at half-maximal effect); conditions: recombinant CYP1A2, luciferin-ME demethylation, luminescence; series mostly up to 57 µM
In short: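 20nM CYP1A2, 100uM Luciferin-ME (=Km), 100mM KPO4; cpd 10 min RT; +NADPH regen, 60 min RT; stop/detect 20 min; luminescence. Normalized to furafylline 57 uM = full inhibition.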

[4] = NFAT Signaling Pathway (AID 444; active = well fitted curve in either direction with a large enough effect, not every such curve was filed as active;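 also: carbachol stimulus at about its EC50 of 1 µM final; % is scaled to controls: 0 for no effect and ±100 for the full control effect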); conditions: Jurkat NFAT-bla M1, carbachol, beta-lactamase ratio, 5 h; at 7.69 µM (top of the series) unless noted
In short: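 Read-out: CCF4 FRET ratio (460 nm/530 nm) after 1 h RT dye loading, used for %activity and AC50 from titration series. Cells: Jurkat NFAT-β-lactamase/M1 line, treated with compound plus 1 uM carbachol for 5 h, 37 °C.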

[5] = Stat Signaling Pathway (AID 446; active = well fitted curve in either direction with a large enough effect, not every such curve was filed as active;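 also: ME-180 cervical cancer cells given 40 pM IL-6 alongside compound; SIE-controlled beta-lactamase reporter measured as 460/530 nm FRET emission ratio; % is scaled to controls: 0 for no effect and ±100 for the full control effect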); conditions: ME-180 (cervical carcinoma) SIE beta-lactamase reporter, IL-6 stimulated, 5 h; at 7.69 µM (top of the series) unless noted
In short: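 Normalization used AC90 stimulation (300 pM IL-6) and AC90 inhibition (125 nM pan-JAK inhibitor at 40 pM IL-6). The underlying signal is SIE-driven beta-lactamase in ME-180 cells after 5 h IL-6 exposure with compound.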

[6] = target: Glucocorticoid receptor (Homo sapiens) (UniProt P04150); assay: GR-GFP Redistribution (AID 450;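 active = compounds whose dose series gives a full or clear partial fitted curve of increased nuclear translocation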; also: potency is read from the fitted curve at half-maximal effect); conditions: U2OS GR-GFP nuclear translocation, laser cytometry, 2 h
[7] = target: Glucocorticoid receptor (Homo sapiens) (UniProt P04150); assay: GR-EFC Redistribution (AID 451; calls by dose curve; also: potency is read from the fitted curve at half-maximal effect); conditions: CHO-K1 GR-EFC translocation, beta-gal luminescence, 2 h
In short: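 Translocation of GR-ED fusion to nuclear EA restores b-gal, read by luminescence after 1 h room-temperature detection. Engineered CHO-K1 biosensor cells, 1,000/well, exposed 2 h at 37 C to titrations up to 46 uM final.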

[8] = target: Mitogen-activated protein kinase 10 (Mus musculus) (UniProt Q61831); assay: JNK3 AlphaScreen Assay (AID 530; active = well fitted curve in either direction with a large enough effect, not every such curve was filed as active;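 also: kinase came from lysate of stimulated human HepG2 cells; signal reports phosphorylation of biotinylated GST-cJun 1-79 at Ser73 with 10 µM ATP; % is scaled to controls: 0 for no effect and ±100 for the full control effect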); conditions: JNK3 lysate, c-Jun phosphorylation; series mostly up to 57.1 µM
In short: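 Kinase buffer: 20 mM Tris-HCl pH 7.6, 10 mM MgCl2, 1 mM DTT, 0.1 mM Na3VO4, 0.01% Tween-20; ATP 10 uM. Substrate biotin-GST-cJun(1-79), enzyme from activated HepG2 lysates. Detection by Ser73 phospho-antibody AlphaScreen.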

[9] = target: 3',5'-cyclic-AMP phosphodiesterase 4B (Homo sapiens) (UniProt Q07343); assay: qHTS Assay for Inhibitors of PDE-IV (AID 607; active = well fitted activation curve with a large enough effect in the main read-out, with a control signal flat, not every such curve was filed as active; also: % of control where 0% means no effect); conditions: HEK293 ACTOne CNG channel cells, membrane potential fluorescence; series mostly up to 22.9 µM
In short: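 HEK293 ACTOne cells with CNG channel (1000/well), endogenous PDE4; membrane potential dye, compounds up to 22.9 uM final. Fluorescence Ex 535/Em 590; RO 20-1724 (100 uM final) as reference.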

[10] = target: Cytochrome P450 3A4 (Homo sapiens) (UniProt P08684); assay: qHTS Assay for Activators of Cytochrome P450 3A4 (AID 885); conditions: recombinant CYP3A4, Luciferin-PPXE luminescence, 60 min; series mostly up to 57.1 µM; also: nearly all actives have a fitted effect of over 65% in size
In short: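 Human CYP3A4 dealkylates Luciferin-PPXE to luciferin, which luciferase detection converts to light. Substrate was at its KM (25uM), buffer 200mM KPO4, reaction 60 min at RT.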

[11] = target: Cytochrome P450 2C19 (Homo sapiens) (UniProt P33261); assay: qHTS Assay for Inhibitors and Substrates of Cytochrome P450 2C19 (AID 899); conditions: recombinant CYP2C19, luciferin-H EGE luminescence; series mostly up to 57.1 µM; also: potency is read from the fitted curve at half-maximal effect; nearly all actives have a fitted effect of over 60% in size
In short: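 5nM enzyme + 10uM Luciferin-H EGE (=KM), 50mM KPO4; cpd pin-transferred, 10 min 37C; NADPH regen, 60 min 37C; stopped w/ luciferin detection reagent, 20 min; luminescence. Normalized to 57uM ketoconazole (AC100).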

[12] = qHTS Assay for Lipid Storage Modulators (AID 1519; calls by dose curve); conditions: Drosophila S3 cells, BODIPY lipid droplet/cell ratio, laser cytometry, cells loaded with oleic acid
In short: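 Cells seeded at 5,000 per well were treated with compounds over a concentration series and loaded with oleic acid (400 uM, as added). Lipid droplet fluorescence (488 nm excitation, 500-530 nm channel) was read by laser-scanning cytometry and normalized to 20 uM Triacsin C.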

[13] = target: Dual specificity protein kinase CLK4 (Homo sapiens) (UniProt Q9HAZ1); assay: qHTS Assay for Inhibitors of CDC-like Kinase 4 (Kinase-Glo Assay) (AID 1770); conditions: recombinant Clk4, Kinase-Glo ATP depletion luminescence; series mostly up to 66.7 µM; also: potency is read from the fitted curve at half-maximal effect; nearly all actives have a fitted effect of over 65% in size
In short: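 Clk4 25 nM, RS peptide 100 uM, ATP 1 uM, pH 7.5 Tris, 10 mM MgCl2, 2.5 mM DTT; 4.5 h RT; ATP depletion read by Kinase-Glo luminescence.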

[14] = target: Dual specificity protein kinase CLK4 (Homo sapiens) (UniProt Q9HAZ1); assay: qHTS Assay for Inhibitors of CDC-like Kinase 4 (ADP-Glo Assay) (AID 1771); conditions: recombinant CLK4, ADP-Glo luminescence; series mostly up to 80 µM; also: potency is read from the fitted curve at half-maximal effect; nearly all actives have a fitted effect of over 70% in size
In short: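 25 nM Clk4, 100 uM RS peptide, 1 uM ATP (final); 2 mM MgCl2, 0.5 mM EGTA, 2.5 mM DTT, 0.01% Triton X-100; 1 hr RT. ADP-Glo readout: ATP depletion 45 min, conversion/luciferase 30 min, luminescence.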

[15] = target: Dual specificity protein kinase CLK4 (Homo sapiens) (UniProt Q9HAZ1); assay: qHTS Assay for Inhibitors of CDC-like Kinase 4 (ADP-FP Assay) (AID 1795); conditions: Transcreener ADP fluorescence polarization; series mostly up to 50 µM; also: potency is read from the fitted curve at half-maximal effect; nearly all actives have a fitted effect of over 60% in size
In short: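 Kinase activity was followed as ADP output, converted from fluorescence polarization with a calibration curve. Reactions ran one hour at low ATP (1 uM) with RS peptide substrate.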

[16] = target: Ubiquitin carboxyl-terminal hydrolase 1 (Homo sapiens) (UniProt O94782); assay: Inhibitors of USP1/UAF1: Pilot qHTS (AID 504865); conditions: purified USP1/UAF1, Ub-rhodamine cleavage fluorescence; series mostly up to 54.9 µM;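 also: rhodamine fluorescence freed from ubiquitin-rhodamine substrate followed over time; top concentration of the series differs between compounds; % is scaled to controls: 0 for no effect and ±100 for the full control effect; nearly all actives have a fitted effect of over 35% in size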
In short: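 Enzyme-free wells gave the negative control, while test wells held 1nM USP1/UAF1 preincubated with compound for 15 min at room temperature. Ub-Rho at 150nM final started the reaction, and fluorescence at 480/540 nm was recorded kinetically.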

[17] = target: Calcium and integrin-binding protein 1 (Homo sapiens) (UniProt Q99828); assay: Primary qHTS for Identification of Calcium Integrin Binding Protein 1 (CIB1) Competitor (AID 1508620); conditions: CIB1-GST / FITC-alphaIIb peptide fluorescence polarization; series mostly up to 114 µM
In short: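 CIB1-GST (1 uM final) and compound incubated 15 min at room temperature before adding FITC-alphaIIb peptide tracer (100 nM final). Competition for binding read by fluorescence polarization (ex 480, em 540) after another 15 min at room temperature.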

[18] = Primary qHTS for small molecule stabilizers of the endoplasmic reticulum resident proteome: Secreted ER Calcium Modulated Protein (SERCaMP) assay (AID 1508630); conditions: SH-SY5Y GLuc-SERCaMP (Gaussia luciferase released on ER calcium loss) secretion, thapsigargin, luminescence; series mostly up to 38.4 µM; also: % is scaled to controls: 0 for no effect and ±100 for the full control effect
In short: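 The SH-SY5Y reporter protocol was run at 3 concentrations up to 38.3 uM (primary) or 11 concentrations (follow-up): 16 h compound, 100 nM thapsigargin for 4 h, then extracellular luciferase luminescence.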

[19] = target: Rap guanine nucleotide exchange factor 3 (Homo sapiens) (UniProt O95398); assay: Confirmatory qHTS for antagonist of cAMP-regulated guanine nucleotide exchange factor 3 (EPAC1) (AID 1645880); conditions: EPAC1 Rap1B-BODIPY-GDP exchange, fluorescence; series mostly up to 115 µM;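 also: plate controls were DMSO only for no effect and full effect of the ATA control for full effect; nearly all actives have a fitted effect of over 55% in size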
In short: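 Released BODIPY-GDP fluoresces less than Rap1-bound BODIPY-GDP; the signal is followed at 480/540 nm at 5-min intervals over 30 min, after 5 min at room temperature. Reactions contain 100 nM EPAC1, 250 nM RAP1B-BODIPY-GDP and 50 uM GDP; results are normalized to ATA and DMSO.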

[20] = target: Rap guanine nucleotide exchange factor 3 (Homo sapiens) (UniProt O95398); assay: Confirmatory qHTS for agonist of cAMP-regulated guanine nucleotide exchange factor 3 (EPAC1) (AID 1645881); conditions: EPAC1 Rap1B BODIPY-GDP exchange fluorescence, 100% = cAMP control response; series mostly up to 154 µM;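 also: EPAC1 catalysed release of BODIPY-GDP from Rap1B seen as fluorescence loss; nearly all actives have a fitted effect of over 75% in size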
[21] = target: Rap guanine nucleotide exchange factor 4 (Homo sapiens) (UniProt Q8WZA2); assay: Confirmatory qHTS for agonist of cAMP-regulated guanine nucleotide exchange factor 4 (EPAC2) (AID 1645884); conditions: EPAC2 GEF activity, Rap1B-BODIPY-GDP fluorescence, percent relative to cAMP agonist control; series mostly up to 154 µM;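 also: nucleotide exchange releases bodipy-GDP from Rap1 and this lowers its fluorescence; % is scaled to controls: 0 for no effect and ±100 for the full control effect; nearly all actives have a fitted effect of over 65% in size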
[22] = target: Rap guanine nucleotide exchange factor 4 (Homo sapiens) (UniProt Q8WZA2); assay: Confirmatory qHTS for antagonist of cAMP-regulated guanine nucleotide exchange factor 4 (EPAC2) (AID 1645885); conditions: EPAC2 Rap1B-BODIPY-GDP exchange fluorescence, biochemical; series mostly up to 114 µM; also: % is scaled to controls: 0 for no effect and ±100 for the full control effect; nearly all actives have a fitted effect of over 25% in size
[23] = target: Rap guanine nucleotide exchange factor 3 (Homo sapiens) (UniProt O95398); assay: Counterscreen qHTS for antagonist of cAMP-regulated guanine nucleotide exchange factor 3 (EPAC1) (AID 1645888); conditions: Rap1B-BODIPY-GDP nucleotide exchange, fluorescence; series mostly up to 30.8 µM; also: % of control where 0% means no effect
In short: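 Rap1B-BODIPY-GDP 250 nM + GDP 50 uM; cpds 7-pt, final 9.74 nM–152 uM (activator mode) or from 7.32 nM upwards (inhibitor mode); RT; FI 480/540 nm at 5 and 30 min, then ± cAMP, reread.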

Sequence of Rap guanine nucleotide exchange factor 3 (Homo sapiens) (O95398 whole entry, looked up): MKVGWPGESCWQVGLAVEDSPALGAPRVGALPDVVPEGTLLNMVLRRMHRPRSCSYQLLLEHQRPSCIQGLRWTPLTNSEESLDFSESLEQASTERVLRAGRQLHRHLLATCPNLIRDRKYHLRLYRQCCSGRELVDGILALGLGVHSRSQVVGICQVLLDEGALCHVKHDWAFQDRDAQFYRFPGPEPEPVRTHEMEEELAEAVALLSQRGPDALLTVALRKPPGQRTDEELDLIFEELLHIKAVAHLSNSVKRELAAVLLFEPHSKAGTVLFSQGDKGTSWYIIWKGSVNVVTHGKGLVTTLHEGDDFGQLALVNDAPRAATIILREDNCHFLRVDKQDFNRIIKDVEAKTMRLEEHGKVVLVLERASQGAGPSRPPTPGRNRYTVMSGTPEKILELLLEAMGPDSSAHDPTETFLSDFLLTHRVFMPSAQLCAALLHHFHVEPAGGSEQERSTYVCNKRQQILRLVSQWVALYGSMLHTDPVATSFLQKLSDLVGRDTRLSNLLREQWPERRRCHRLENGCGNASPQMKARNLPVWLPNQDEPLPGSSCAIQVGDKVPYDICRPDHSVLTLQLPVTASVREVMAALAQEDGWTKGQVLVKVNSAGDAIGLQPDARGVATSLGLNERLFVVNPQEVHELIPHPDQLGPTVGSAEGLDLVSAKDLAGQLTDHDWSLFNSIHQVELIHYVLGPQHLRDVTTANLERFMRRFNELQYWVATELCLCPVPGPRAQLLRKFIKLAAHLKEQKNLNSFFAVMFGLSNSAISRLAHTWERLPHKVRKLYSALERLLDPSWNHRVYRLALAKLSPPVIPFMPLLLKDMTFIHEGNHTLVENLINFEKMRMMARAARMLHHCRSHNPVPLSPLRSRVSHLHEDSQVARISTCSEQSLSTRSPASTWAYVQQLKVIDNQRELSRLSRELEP
Sequence of Dual specificity protein kinase CLK4 (Homo sapiens) (Q9HAZ1 whole entry, looked up): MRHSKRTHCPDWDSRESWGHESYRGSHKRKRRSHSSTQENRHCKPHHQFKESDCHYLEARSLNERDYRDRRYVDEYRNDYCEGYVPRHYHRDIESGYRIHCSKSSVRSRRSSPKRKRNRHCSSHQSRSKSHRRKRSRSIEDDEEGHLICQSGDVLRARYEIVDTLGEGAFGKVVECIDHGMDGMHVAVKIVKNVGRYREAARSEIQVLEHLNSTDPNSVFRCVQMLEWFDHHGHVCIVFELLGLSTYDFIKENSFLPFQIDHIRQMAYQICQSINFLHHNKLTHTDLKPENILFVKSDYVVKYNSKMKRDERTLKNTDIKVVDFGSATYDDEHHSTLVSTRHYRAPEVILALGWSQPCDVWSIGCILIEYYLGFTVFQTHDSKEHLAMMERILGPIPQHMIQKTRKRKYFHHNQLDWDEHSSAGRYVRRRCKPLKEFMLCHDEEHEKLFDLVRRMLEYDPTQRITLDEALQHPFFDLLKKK
Sequence of Glucocorticoid receptor (Homo sapiens) (P04150 whole entry, looked up, the tested form may be a part): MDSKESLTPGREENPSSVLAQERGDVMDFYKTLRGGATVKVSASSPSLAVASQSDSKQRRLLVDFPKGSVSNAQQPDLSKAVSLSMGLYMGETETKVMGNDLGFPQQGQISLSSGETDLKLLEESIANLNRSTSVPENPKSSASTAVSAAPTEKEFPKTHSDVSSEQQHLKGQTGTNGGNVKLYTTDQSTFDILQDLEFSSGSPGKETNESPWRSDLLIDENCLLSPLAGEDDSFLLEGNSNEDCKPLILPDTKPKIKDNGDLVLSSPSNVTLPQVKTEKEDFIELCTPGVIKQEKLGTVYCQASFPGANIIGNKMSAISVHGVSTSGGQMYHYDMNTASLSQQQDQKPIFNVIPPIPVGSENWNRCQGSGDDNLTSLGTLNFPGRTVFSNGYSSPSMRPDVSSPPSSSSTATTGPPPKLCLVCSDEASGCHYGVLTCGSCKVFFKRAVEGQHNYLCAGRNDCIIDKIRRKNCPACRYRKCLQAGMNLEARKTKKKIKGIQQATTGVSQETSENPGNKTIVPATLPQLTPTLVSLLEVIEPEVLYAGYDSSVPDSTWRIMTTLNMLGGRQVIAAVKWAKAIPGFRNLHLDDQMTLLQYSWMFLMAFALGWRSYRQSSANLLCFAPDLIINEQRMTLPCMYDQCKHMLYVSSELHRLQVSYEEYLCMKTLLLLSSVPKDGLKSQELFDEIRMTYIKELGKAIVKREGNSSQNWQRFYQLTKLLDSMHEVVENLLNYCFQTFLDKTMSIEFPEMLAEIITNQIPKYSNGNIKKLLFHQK
Sequence of Rap guanine nucleotide exchange factor 4 (Homo sapiens) (Q8WZA2 whole entry, looked up): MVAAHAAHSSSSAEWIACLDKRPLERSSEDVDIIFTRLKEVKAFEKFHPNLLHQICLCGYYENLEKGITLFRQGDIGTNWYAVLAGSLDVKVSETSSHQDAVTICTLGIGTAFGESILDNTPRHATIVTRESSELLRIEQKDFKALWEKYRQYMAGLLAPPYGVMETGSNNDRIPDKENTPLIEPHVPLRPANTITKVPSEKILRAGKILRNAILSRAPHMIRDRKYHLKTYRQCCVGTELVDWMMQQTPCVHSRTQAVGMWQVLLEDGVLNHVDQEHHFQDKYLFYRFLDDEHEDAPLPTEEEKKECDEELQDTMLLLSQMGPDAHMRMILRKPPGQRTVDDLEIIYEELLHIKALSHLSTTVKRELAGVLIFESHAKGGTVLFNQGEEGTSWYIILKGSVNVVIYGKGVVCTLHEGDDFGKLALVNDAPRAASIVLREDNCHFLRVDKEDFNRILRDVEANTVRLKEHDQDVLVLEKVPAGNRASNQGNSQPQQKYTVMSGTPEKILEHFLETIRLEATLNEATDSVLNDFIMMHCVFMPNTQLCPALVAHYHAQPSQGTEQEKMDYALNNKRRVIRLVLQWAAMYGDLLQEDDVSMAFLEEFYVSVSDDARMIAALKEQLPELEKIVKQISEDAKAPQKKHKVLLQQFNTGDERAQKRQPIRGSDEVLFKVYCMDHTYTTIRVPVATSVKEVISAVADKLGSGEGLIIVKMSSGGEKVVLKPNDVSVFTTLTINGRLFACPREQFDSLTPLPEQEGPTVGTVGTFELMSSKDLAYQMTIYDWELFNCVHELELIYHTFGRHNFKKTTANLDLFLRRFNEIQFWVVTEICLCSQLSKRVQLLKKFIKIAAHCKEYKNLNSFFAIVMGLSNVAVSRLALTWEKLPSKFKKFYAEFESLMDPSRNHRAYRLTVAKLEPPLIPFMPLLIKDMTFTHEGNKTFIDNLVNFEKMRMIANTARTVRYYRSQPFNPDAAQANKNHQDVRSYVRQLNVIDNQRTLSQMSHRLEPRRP
Sequence of Cytochrome P450 3A4 (Homo sapiens) (P08684 whole entry, looked up): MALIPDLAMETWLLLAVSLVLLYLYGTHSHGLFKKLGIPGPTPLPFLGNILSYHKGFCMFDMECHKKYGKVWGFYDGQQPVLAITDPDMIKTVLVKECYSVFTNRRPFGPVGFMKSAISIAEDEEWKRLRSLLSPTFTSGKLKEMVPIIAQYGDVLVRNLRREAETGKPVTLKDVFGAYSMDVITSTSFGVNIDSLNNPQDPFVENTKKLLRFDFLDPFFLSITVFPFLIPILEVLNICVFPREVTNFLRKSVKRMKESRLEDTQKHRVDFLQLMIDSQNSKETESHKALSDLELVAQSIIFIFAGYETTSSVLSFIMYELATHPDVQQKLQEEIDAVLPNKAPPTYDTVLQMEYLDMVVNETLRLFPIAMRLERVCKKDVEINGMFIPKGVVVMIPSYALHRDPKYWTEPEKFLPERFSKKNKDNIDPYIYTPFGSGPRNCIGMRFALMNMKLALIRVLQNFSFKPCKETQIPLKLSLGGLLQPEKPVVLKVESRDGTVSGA
Sequence of 3',5'-cyclic-AMP phosphodiesterase 4B (Homo sapiens) (Q07343 whole entry, looked up): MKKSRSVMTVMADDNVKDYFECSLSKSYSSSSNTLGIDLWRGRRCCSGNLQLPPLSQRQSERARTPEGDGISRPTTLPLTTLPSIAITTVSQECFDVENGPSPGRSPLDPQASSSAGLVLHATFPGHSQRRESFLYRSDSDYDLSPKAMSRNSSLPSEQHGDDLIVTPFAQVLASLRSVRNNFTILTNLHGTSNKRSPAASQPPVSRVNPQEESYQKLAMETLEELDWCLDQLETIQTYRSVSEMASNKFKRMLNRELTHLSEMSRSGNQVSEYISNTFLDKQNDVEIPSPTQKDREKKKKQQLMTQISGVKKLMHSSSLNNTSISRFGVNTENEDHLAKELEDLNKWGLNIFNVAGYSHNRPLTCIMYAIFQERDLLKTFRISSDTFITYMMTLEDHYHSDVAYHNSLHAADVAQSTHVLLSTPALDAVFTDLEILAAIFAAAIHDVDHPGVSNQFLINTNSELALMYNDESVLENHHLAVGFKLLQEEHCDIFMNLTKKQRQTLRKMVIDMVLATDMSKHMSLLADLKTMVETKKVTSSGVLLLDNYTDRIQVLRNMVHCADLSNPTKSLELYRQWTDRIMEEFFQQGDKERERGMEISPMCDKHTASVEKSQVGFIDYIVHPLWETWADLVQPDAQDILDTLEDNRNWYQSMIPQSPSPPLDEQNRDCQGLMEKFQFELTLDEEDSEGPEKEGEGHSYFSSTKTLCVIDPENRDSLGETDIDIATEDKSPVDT
Sequence of Calcium and integrin-binding protein 1 (Homo sapiens) (Q99828 whole entry, looked up): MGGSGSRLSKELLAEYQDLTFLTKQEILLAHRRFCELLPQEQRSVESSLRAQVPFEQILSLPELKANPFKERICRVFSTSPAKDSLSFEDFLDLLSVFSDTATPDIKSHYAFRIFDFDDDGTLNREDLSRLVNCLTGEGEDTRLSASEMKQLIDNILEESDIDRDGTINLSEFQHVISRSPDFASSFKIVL

COc1cccc(-c2ccc3ncnc(N(C)Cc4ccco4)c3c2)c1
active: Potency [3] 1.26 µM | Potency [11] 2 µM | Potency [13] 2 µM | Potency [14] 1.78 µM | Potency [15] 0.562 µM
7.63%: max response ([12]; measured here: lipid channel max response)
8.44%: max response ([12]; measured here: cell count channel max response)
inactive: Potency [1] > 11.4 µM | activity change, negative = inhibition [2] -18.7% | activity change, negative = inhibition [4] -8.47% | activity, negative = inhibition [5] -14.9% | Potency [6] > 46 µM | Potency [7] > 46 µM | outcome [8] | Potency [9] | Potency [10] | activity change, negative = inhibition ([12]; at 57.5 µM (top of the series)) 1.9% | Potency [16] | Potency [17] | Potency [18] | Potency [19] | outcome [20] | activation [21] 8.39% [at 17.1 µM] | activity change, negative = inhibition [22] -12.8% [at 12.7 µM] | outcome [23]
